The text below walks through data of PubChem BioAssay.

The nature of experiment [1]: small molecules captured by biotinylated probe aFSTL3 – biochemical, small-molecule microarray, fluorescence 635/667, stem cell growth factor project, primary screen (AID 1064).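 Further: measures binding of the biotinylated anti-FSTL3 antibody to printed compounds.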 Conditions: higher = more signal.
Experiment [2] is described as follows: binders from COS7 lysate, DM2A8 probe, primary screen, torsin A project, cell lysate, small-molecule microarray, fluorescence 635/667 (AID 1065). Conditions: higher = more signal, COS7 lysate expressing mutant human TOR1A.
Experiment [3] can be described thus: small molecules captured by biotinylated probe aFGF2 – biochemical, small-molecule microarray, fluorescence 635/667, stem cell growth factor project, primary screen (AID 1067).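 Further: measures binding of biotinylated aFGF2 protein to printed compounds on slides; z-score merges feature fluorescence and signal-to-noise across triplicate slides.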 Conditions: higher = more signal.
Experiment [4] is described as follows: small molecules captured by biotinylated probe aFGF10 – biochemical, small-molecule microarray, fluorescence 635/667, stem cell growth factor project, primary screen (AID 1071).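 Further: score merges 667 nm spot intensity and signal to noise from triplicate slides.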 Conditions: higher = more signal.
The target of experiment [5] is Neurogenic locus notch homolog protein 2 (Homo sapiens) (UniProt Q04721). The experiment is described as follows: small molecules binding Notch2 protein – biochemical, small-molecule microarray, 635 nm fluorescence, stem cell growth factors, primary screen (AID 1073). Conditions: higher = more signal.
The target of experiment [6] is Pro-neuregulin-1, membrane-bound isoform (Homo sapiens) (UniProt Q02297). The experiment is described as follows: small molecules binding neuregulin-1 protein – biochemical, small-molecule microarray, fluorescence 635/667, psychiatric disease protein project, primary screen (AID 1075).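 Further: score combines 667 nm spot fluorescence with signal to noise.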 Conditions: NRG1 binding, 635 nm fluorescence, higher = more signal.
The subject of experiment [7] is Neuregulin-1 EGF-like domain. The experiment in a line: small molecules binding NRG1 EGF domain – biochemical, small-molecule microarray, 635 nm fluorescence, primary screen (AID 1081).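 Further: binding of the protein to compounds printed on small-molecule microarray slides.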 Conditions: higher = more signal.
Experiment [8] is described as follows: FRG1 expression reporter modulators in myotubes – cell-based, C2C12 myotubes, firefly/Renilla luciferase, luminescence, FRG1 inhibition for FSHD, primary screen (AID 1084). Conditions: FRG1 promoter luciferase, higher = more signal, called active from +8 up or from −8 down.
The nature of experiment [9]: small molecules captured by biotinylated probe aFST – biochemical, small-molecule microarray, fluorescence 635/667, stem cell growth factor project, primary screen (AID 1086).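 Further: score merges 667 nm fluorescence with signal-to-noise of each printed compound spot.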 Conditions: higher = more signal.
Experiment [10] can be described thus: binders of probe aHhip on microarray, primary screen, stem cell growth factor project, biochemical, small-molecule microarray, fluorescence 635/667 (AID 1087).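 Further: score merges spot fluorescence at 667nm with spot signal to noise ratio.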 Conditions: higher = more signal.
Experiment [11] concerns PRMT1 (protein arginine N-methyltransferase 1). The experiment is described as follows: small molecules binding arginine methyltransferase PRMT1 – biochemical, small-molecule microarray, 635 nm fluorescence, primary screen (AID 1088).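 Further: binding of Prmt1 protein to compounds spotted on small-molecule microarray slides.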 Conditions: higher = more signal.
Experiment [12] is described as follows: growth effects on S. cerevisiae YJM789 – YJM789 clinical isolate, OD600, 24 h, basal, primary screen (AID 1089).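 Further: growth of clinical yeast isolate S. cerevisiae YJM 789 seeded 1000 cells per well; test concentration not given here.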 Conditions: higher = more signal, called active from +8 up or from −8 down.
Experiment [13] in a line: S. pombe growth modifiers, basal conditions – strain 972, OD600, 24 h, no modulator, primary screen (AID 1090).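 Further: basal condition with compound alone and no growth modifier present; test concentration not given here.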 Conditions: S. pombe 972 growth, higher = more signal, called active from +8 up or from −8 down.
A short description of experiment [14]: budding yeast growth modifiers under rapamycin – strain BY4716, OD600, 96 h, primary screen (AID 1091). Further: test concentration not given here. Conditions: S. cerevisiae BY4716 + rapamycin, higher = more signal, called active from +8 up or from −8 down.
Experiment [15] has as its target Torsin-1A-interacting protein 2 (Homo sapiens) (UniProt Q8NFQ8). The experiment is described as follows: small molecules binding lysate-expressed LULL1 – cell lysate, human LULL1 lysate, 635/667 nm fluorescence, primary screen (AID 1092).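 Further: score merges per-feature 667 nm fluorescence with signal-to-noise.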 Conditions: small-molecule microarray, hLULL1 lysate binding, 635 nm fluorescence; higher = more signal.
Experiment [16] is described as follows: optical density change of DRC41 E. coli – strain DRC41, OD650, 24 h, E. coli filamentation project, primary screen (AID 1093).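 Further: MC1000 strain lacking acrAB efflux and sulA so SOS filamentation is blocked; test concentration not given here.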 Conditions: E. coli DRC41 growth, higher = more signal, called active from +8 up or from −8 down.
The nature of experiment [17]: probe aLefty2 binding to arrayed compounds – biochemical, biotinylated probe, 635/667 nm fluorescence, primary screen (AID 1094).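 Further: score merges spot fluorescence near 667 nm with spot signal-to-noise ratio.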 Conditions: small-molecule microarray, higher = more signal.
For experiment [18], the system named is Noggin (protein binding on small-molecule microarray). The experiment is described as follows: small molecules binding Noggin protein – biochemical, 635/667 nm fluorescence, primary screen (AID 1095).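 Further: score merges 667 nm feature fluorescence with signal to noise over triplicate slides.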 Conditions: 635 nm fluorescence, higher = more signal.
Experiment [19] deals with Neurogenic locus notch homolog protein 3 (Homo sapiens) (UniProt Q9UM47). The experiment in a line: small molecules binding NOTCH3 protein – biochemical, 635/667 nm fluorescence, primary screen (AID 1096). Conditions: small-molecule microarray, 635 nm fluorescence, higher = more signal.
A short description of experiment [20]: probe aEGFR binding to arrayed compounds – biochemical, biotinylated probe, 635/667 nm fluorescence, primary screen (AID 1097).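 Further: probe is a biotinylated anti-EGFR antibody binding compounds printed on slides; score combines fluorescence near 667 nm and signal to noise of each spot.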 Conditions: small-molecule microarray, higher = more signal.

Activity calls are given as the source filed them.

Sequence of Pro-neuregulin-1, membrane-bound isoform (Homo sapiens) (Q02297 whole entry, looked up, the tested form may be a part, canonical isoform): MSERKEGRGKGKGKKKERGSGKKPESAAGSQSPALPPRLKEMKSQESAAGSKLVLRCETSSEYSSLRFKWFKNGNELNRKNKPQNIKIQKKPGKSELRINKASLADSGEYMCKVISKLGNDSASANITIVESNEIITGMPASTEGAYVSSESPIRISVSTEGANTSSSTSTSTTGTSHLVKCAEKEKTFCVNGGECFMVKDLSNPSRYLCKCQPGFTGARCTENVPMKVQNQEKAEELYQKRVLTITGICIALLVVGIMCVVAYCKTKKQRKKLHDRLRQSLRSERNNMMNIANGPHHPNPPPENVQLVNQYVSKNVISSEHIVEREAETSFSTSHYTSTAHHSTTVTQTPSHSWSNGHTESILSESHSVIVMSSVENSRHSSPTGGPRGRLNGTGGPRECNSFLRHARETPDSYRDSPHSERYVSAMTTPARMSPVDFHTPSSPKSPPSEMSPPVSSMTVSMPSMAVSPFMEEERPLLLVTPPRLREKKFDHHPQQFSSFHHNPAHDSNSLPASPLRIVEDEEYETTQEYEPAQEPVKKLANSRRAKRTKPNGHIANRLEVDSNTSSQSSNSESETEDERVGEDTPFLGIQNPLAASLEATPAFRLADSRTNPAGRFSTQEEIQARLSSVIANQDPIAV
Sequence of Torsin-1A-interacting protein 2 (Homo sapiens) (Q8NFQ8 whole entry, looked up): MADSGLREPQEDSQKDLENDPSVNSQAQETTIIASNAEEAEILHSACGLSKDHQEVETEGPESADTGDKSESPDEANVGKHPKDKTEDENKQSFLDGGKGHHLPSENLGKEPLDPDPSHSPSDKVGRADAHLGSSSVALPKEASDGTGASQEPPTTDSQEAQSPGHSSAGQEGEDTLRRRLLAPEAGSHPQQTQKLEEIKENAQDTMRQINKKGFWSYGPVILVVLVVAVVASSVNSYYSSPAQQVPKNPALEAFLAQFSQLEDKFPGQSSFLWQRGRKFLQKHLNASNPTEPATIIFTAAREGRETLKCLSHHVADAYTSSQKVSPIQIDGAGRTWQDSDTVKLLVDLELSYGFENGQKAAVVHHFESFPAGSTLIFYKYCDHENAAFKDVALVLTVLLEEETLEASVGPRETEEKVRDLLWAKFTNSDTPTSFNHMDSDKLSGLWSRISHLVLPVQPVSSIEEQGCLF
Sequence of Neurogenic locus notch homolog protein 2 (Homo sapiens) (Q04721 whole entry, looked up, canonical isoform): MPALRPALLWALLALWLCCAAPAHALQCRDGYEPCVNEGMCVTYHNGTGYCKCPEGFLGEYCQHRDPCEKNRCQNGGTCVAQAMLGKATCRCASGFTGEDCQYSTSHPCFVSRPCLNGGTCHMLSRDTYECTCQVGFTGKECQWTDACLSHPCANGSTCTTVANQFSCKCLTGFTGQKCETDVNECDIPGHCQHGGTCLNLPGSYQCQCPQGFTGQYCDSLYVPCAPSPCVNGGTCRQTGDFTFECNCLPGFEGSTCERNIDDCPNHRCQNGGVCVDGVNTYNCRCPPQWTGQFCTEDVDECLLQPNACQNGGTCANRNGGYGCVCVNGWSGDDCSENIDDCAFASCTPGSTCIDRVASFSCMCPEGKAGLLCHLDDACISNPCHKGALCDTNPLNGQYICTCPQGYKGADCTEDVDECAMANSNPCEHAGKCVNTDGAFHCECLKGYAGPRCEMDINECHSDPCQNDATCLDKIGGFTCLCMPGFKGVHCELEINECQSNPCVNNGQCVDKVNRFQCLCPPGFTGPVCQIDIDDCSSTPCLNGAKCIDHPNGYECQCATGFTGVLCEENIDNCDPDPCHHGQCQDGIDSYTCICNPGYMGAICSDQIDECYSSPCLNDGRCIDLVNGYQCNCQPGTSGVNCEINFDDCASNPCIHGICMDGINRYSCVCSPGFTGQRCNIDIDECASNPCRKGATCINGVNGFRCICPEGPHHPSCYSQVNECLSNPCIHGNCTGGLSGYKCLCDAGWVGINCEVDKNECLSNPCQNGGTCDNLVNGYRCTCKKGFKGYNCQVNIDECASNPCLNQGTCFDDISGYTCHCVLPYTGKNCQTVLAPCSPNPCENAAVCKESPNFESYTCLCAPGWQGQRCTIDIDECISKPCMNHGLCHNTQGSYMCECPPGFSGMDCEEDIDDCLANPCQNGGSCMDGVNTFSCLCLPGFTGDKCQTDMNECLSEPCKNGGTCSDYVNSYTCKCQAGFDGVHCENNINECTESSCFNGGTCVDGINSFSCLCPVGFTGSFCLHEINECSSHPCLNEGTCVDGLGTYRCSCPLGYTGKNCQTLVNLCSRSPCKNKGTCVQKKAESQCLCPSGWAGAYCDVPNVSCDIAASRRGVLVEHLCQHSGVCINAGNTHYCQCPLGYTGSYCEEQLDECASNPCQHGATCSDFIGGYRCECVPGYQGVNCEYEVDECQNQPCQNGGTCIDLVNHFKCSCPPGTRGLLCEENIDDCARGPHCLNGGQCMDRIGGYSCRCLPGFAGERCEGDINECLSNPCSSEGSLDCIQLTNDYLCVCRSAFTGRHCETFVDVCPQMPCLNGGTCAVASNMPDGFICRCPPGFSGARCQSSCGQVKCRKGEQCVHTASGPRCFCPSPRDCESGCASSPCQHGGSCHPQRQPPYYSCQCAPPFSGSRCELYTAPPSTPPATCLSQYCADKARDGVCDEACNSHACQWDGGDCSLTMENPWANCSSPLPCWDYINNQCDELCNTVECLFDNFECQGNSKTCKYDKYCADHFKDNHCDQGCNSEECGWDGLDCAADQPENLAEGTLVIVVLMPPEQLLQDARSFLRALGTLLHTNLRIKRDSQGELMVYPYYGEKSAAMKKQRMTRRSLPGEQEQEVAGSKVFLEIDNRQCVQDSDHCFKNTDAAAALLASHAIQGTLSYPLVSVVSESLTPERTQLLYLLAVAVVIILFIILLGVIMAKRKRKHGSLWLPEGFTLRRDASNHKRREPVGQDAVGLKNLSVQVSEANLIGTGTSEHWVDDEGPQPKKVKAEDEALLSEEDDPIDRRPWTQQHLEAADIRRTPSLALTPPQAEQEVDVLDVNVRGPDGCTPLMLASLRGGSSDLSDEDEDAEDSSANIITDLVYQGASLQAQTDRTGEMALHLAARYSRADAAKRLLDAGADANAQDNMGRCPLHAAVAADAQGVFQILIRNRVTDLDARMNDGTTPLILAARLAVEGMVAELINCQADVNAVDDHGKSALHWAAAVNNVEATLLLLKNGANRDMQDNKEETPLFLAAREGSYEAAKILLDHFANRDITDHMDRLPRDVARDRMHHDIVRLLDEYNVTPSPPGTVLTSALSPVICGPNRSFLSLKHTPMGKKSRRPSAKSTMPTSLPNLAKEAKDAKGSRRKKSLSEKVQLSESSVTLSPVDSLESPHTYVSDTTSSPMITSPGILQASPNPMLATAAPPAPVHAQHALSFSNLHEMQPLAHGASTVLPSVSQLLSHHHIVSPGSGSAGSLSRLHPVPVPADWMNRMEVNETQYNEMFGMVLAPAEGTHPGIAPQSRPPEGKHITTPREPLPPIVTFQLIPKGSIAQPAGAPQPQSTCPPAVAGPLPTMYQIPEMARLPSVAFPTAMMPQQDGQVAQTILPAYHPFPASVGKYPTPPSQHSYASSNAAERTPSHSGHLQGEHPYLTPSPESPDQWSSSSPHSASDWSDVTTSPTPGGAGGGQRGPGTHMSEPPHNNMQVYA

For `CCCC[C@@H](O)C1=C(C)C[C@H]2C(=O)N(C)C(=O)[C@H]2[C@H]1CO`, the composite z-score in experiment [1] was -0.275; in experiment [2], -0.305; in experiment [3] it was -0.12; in experiment [4] it was 0.469; in experiment [5] it was 0.109; in experiment [6], 0.11. Besides, the composite z-score is -0.0165 in experiment [7]; -0.176 in experiment [9]; -0.318 in [10]; 0.54 in experiment [11]; 1.31 in experiment [15]; -0.328 in experiment [17]. The composite z-score is 1.09 in experiment [18], 0.352 in experiment [19] and -0.21 in [20]. Besides, the z-score in [8] is -0.645 (inactive); in experiment [12], -0.219 (inactive); in [13], -1.6 (inactive); in experiment [14], -1.19 (inactive); in experiment [16], 2.68 (inactive).
On to `CCCNC(=O)[C@@H]1c2ccccc2C(=O)N(Cc2cc(C(F)(F)F)cc(C(F)(F)F)c2)[C@H]1c1ccc(CO)cc1`, for which the composite z-score in experiment [1] is 0.684; in [2] it was -0.27; in [3], 0.0064; in experiment [4], 0.0859; in [5], 0.394; in experiment [6], 0.519. The composite z-score was 1.2 in experiment [7]; 0.361 in [9]; 0.0895 in experiment [10]; 1.09 in [11]; 1.34 in [15]; 0.0758 in experiment [17]. The composite z-score in [18] is 0.261; in experiment [19], 0.523; in [20], -0.0255. In addition, the z-score was -0.0626 (inactive) in experiment [8]; 0.73 (inactive) in [12]; -1.69 (inactive) in [13]; -0.262 (inactive) in [14]; 0.315 (inactive) in experiment [16].
As for `COc1ccc(C(=O)Nc2cccc(CN3C(=O)[C@@]4(O[C@@H](CCO)[C@H]([Si](C)(C)c5ccc(OC)cc5)[C@H]4C)c4ccccc43)c2)cc1`, the composite z-score in experiment [1] is 0.457; in [2], -0.0176; in experiment [3], -0.0784; in experiment [4], 0.19; in [5], 0.0782; in [6] it was -0.0498. Besides, the composite z-score is 0.984 in [7]; 0.0018 in [9]; -0.216 in experiment [10]; 0.95 in [11]; 1.35 in [15]; 0.0005 in experiment [17]. Besides, the composite z-score in [18] was 0.297; in experiment [19], 0.0772; in experiment [20] it was -0.155. Moreover, the z-score in experiment [8] was -3.53 (inactive); in [12], 0.324 (inactive); in experiment [13], -9.44 (active); in experiment [14] it was 0.2 (inactive); in [16], 1.68 (inactive).
Turning to `CCOC(=O)C[C@H]1[C@H](OC(=O)c2ccc(C(=O)c3ccccc3)cc2)[C@@H](NC(=O)Cc2ccc(OC)cc2)c2cc(OCCCO)ccc2N1C(=O)Cc1ccc(OC)cc1`, the composite z-score stood at 0.0476 in experiment [1]; 0.346 in experiment [2]; 0.007 in experiment [3]; 0.35 in experiment [4]; 0.903 in experiment [5]; 0.752 in experiment [6]. Moreover, the composite z-score in experiment [7] is 0.668; in experiment [9] it was 0.971; in experiment [10], -0.132; in [11] it was 1.21; in [15], 1.66; in experiment [17], 0.0673. For the same molecule, the composite z-score in [18] is 0.22; in experiment [19] it was 1.13; in experiment [20], -0.0131. Moreover, the z-score was -1.22 (inactive) in experiment [8]; -0.574 (inactive) in experiment [12]; -1.42 (inactive) in [13]; -0.914 (inactive) in experiment [14]; 1.78 (inactive) in experiment [16].
As for `C[C@@H](OCc1ccccc1)C1NC(=O)[C@@]23C(=O)N[C@@H](Cc4ccccc4)C2[C@H](C)[C@@]2(C)O[C@H]2C3/C=C/C/C=C\CNC(=O)[C@@H]2CCCN2C1=O` (stereo not given in full), the composite z-score in experiment [1] was -0.0401; in experiment [2] it was -0.332; in [3] it was -0.146; in [4] it was -0.595; in experiment [5] it was -0.571; in experiment [6], -0.52. The composite z-score in experiment [7] is 0.633; in [9], -0.111; in experiment [10] it was -0.343; in experiment [11], -0.449; in experiment [15] it was -0.139; in experiment [17], -0.0901. The values for the composite z-score in experiment [18], in [19] and in experiment [20] were -0.315, -0.665 and -0.209, respectively. In addition, the z-score in experiment [8] was 1.91 (inactive); in [12] it was -0.399 (inactive); in [13], -0.985 (inactive); in experiment [14] it was -0.266 (inactive); in experiment [16], 2.34 (inactive).
For `C=CCNC(=O)[C@@H]1[C@H]2C(=O)O[C@H](c3ccccc3)[C@H](c3ccccc3)N2[C@H](c2ccc(O)cc2)[C@@]12C(=O)Nc1ccc(C#Cc3ccc(OC)cc3)cc12`, the composite z-score in experiment [1] is -0.112; in [2], 0.712; in [3], 0.0356; in experiment [4] it was 0.69; in experiment [5] it was 1.46; in experiment [6] it was 0.489. For the same molecule, the composite z-score was 1.16 in [7]; 0.496 in experiment [9]; -0.0672 in [10]; 1.54 in experiment [11]; 1.96 in experiment [15]; 0.0005 in experiment [17]. Also, the values for the composite z-score in experiment [18], in experiment [19] and in experiment [20] were 0.436, 1.14 and -0.0019, respectively. Further, the z-score in [8] is 0.606 (inactive); in [12], -0.147 (inactive); in experiment [13], -1.67 (inactive); in experiment [14] it was 2.97 (inactive); in experiment [16] it was 2.8 (inactive).
